Test results reported in the supplement of paper PMC7156485.
“And” between values parts separate entries of the source, which are not always exact repeats. Equal entries are not always repeated. ± gives the standard deviation of the averaged measurements.

Experiments:
Conditions in all cases: concentration: 10 µM; 24 h
HCC1569 [1] = assay: cell number relative to DMSO (% of DMSO); higher = more cells (less growth inhibition / toxicity)
In short: (§1)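 For HCC1569 and TDF cells, compounds at 10 µM were applied for 24 h at 37 °C in triplicate in 384-well plates. Cells were fixed in 3.7% formaldehyde, stained for H1.0 and with DAPI, and imaged at ×10 over six fields per well. The endpoint, H1.0 nuclear intensity or cell number, is shown as percent of the plate control using the median of replicates. Positional effects were smoothed for HCC1569 only.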

TDF [2] = assay: as above
In short: as §1

TDF [3] = assay: H1.0 immunofluorescence intensity relative to DMSO (% of DMSO); higher = stronger H1.0 induction, active = 120 or more
In short: as §1

HCC1569 [4] = assay: H1.0 immunofluorescence intensity relative to DMSO (% of DMSO); higher = stronger H1.0 induction, active = 140 or more
In short: as §1
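For H1.0 immunofluorescence intensity relative to DMSO in this document: TDF is a line of transformed human dermal fibroblasts of mesenchymal origin.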
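For cell number relative to DMSO in this document: TDF denotes transformed human dermal fibroblasts of mesenchymal origin.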

Compound	cell number (HCC1569 [1])	cell number (TDF [2])	H1.0 immunofluorescence intensity (TDF [3])	H1.0 immunofluorescence intensity (HCC1569 [4])
COc1ccc2c(c1)c(CC(=O)N1CCOCC1)c(C)n2C(=O)c1ccc(Cl)cc1	102	104	94.6 (inactive)	104 (inactive)
COc1cc(C=C(C#N)C(=O)c2ccc(O)c(O)c2)cc(I)c1O [I-OMe-Tyrphostin AG 538]	97.2	102	102 (inactive)	106 (inactive)
CC(=O)NCCc1ccc(O)c(O)c1 [N-Acetyldopamine monohydrate]	101	111	96.7 (inactive)	91.4 (inactive)
CC(C)=CCC(O)C1=CC(=O)c2c(O)ccc(O)c2C1=O (stereo not given) [Shikonin]	27	38.8	119 (inactive)	111 (inactive)
O=C1Nc2ccccc2C1=C1Nc2ccccc2C1=O [Indirubin]	97.2	94.7	105 (inactive)	102 (inactive)
CC(C)CC(NC(=O)C1OC1C(=O)O)C(=O)NCCCCN=C(N)N (stereo not given)	99.92 ± 0.64	96.3 ± 6.9	97.7 (inactive)	97.3 (inactive)
Nc1nc(Nc2ccccc2)nc2c1ncn2C1OC(CO)C(O)C1O (stereo not given) [2-Phenylaminoadenosine]	101	100	90 (inactive)	102 (inactive)
COc1cc2ccc(=O)oc2cc1O [Scopoletin]	101	113	101 (inactive)	88.9 (inactive)
O=NN(CCCl)C(=O)NCCCl [Carmustine]	99	93.9	95.4 (inactive)	89.6 (inactive)
CCCCC1(C2CCCC2)Cc2cc(OCC(=O)O)c(Cl)c(Cl)c2C1=O (stereo not drawn) [R(+)-Butylindazone]	98.8	107	86.7 (inactive)	91.3 (inactive)
COc1ccccc1N1CCN(CC(O)COc2cccc3ccccc23)CC1.Cl.Cl (stereo not given) [Naftopidil.2HCl]	97.4	98.3	88.6 (inactive)	103 (inactive)
NS(=O)(=O)c1cc(C(=O)O)c(NCc2ccco2)cc1Cl [Furosemide]	101 ± 1.2	110 ± 1.9	91 (inactive)	100 (inactive)
O=C1c2ccccc2-[n+]2ccc3c([nH]c4ccccc43)c21.[Cl-] [Fascaplysin, Synthetic]	49.8	6.76	182 (active)	60.9 (inactive)
COc1cc(C(=O)OC2CC3CCC2(C)C3(C)C)ccc1O (stereo not given) [Tschimganine]	101	103	99.6 (inactive)	88.3 (inactive)
CC(Cc1ccc(O)c(O)c1)C(C)Cc1ccc(O)c(O)c1 (stereo not given)	72.5 and 72.1	108 and 87.9	100 (inactive) and 95.2 (inactive)	116 (inactive) and 122 (inactive)
CC(C)CC(NC(=O)C(O)C(N)Cc1ccccc1)C(=O)O.Cl (stereo not given) [Epibestatin hydrochloride]	105	96.3	91.8 (inactive)	100 (inactive)
CCCCCCCCCCCCCCCC(=O)OCC(O)C1OC(=O)C(O)=C1O (stereo not given) [Ascorbyl palmitate]	98.6	105	96.1 (inactive)	102 (inactive)
CC1CCC2(C(=O)O)CCC3(C)C(=CCC4C5(C)CC(O)C(O)C(C)(CO)C5C(O)CC43C)C2C1C (stereo not given) [Madecassic acid]	105	102	91.6 (inactive)	91.7 (inactive)
NC1CCN(c2c(F)cc3c(=O)c(C(=O)O)cn(C4CC4)c3c2Cl)C1 (stereo not given) [Clinafloxacin]	103	101	94.3 (inactive)	107 (inactive)
CCN(CC)CCOc1ccc(C(=C(Cl)c2ccccc2)c2ccccc2)cc1 [Clomiphene]	99.9	88.3	98 (inactive)	116 (inactive)
CC(=O)OCC(=O)[C@@]1(O)CC[C@H]2[C@@H]3CCC4=CC(=O)CC[C@]4(C)[C@@]3(F)[C@@H](O)C[C@@]21C	103	103	80 (inactive)	104 (inactive)
CC(C=CC=C(C)C=CC1=C(C)C(=O)CCC1(C)C)=CC=CC=C(C)C=CC=C(C)C=CC1=C(C)C(=O)CCC1(C)C [Canthaxanthin]	102 ± 4.6	104 ± 3.5	90 (inactive)	106 (inactive)
CCCCCCCCCCCCCCCC(O)C(N)CO (racemic) [DL-Dihydrosphingosine]	103	101	96.2 (inactive)	100 (inactive)
CCC(C)C(=O)OC1CC(C)C=C2C=CC(C)C(CCC3CC(O)CC(=O)O3)C21 (stereo not given) [Lovastatin]	99.4	80.8	119 (inactive)	106 (inactive)
Fc1ccc(-c2c3cccc(C(F)(F)F)c3nn2Cc2ccc(F)cc2Cl)cc1	100	95.3	92.3 (inactive)	102 (inactive)

Compound	cell number (HCC1569 [1])	cell number (TDF [2])	H1.0 immunofluorescence intensity (TDF [3])	H1.0 immunofluorescence intensity (HCC1569 [4])
CCC(C)SSc1ncc[nH]1 (stereo not given) [2-(sec-butyldisulfanyl)-1H-imidazole]	83.7	105	87.7 (inactive)	107 (inactive)
CN1CCCC1c1cccnc1.Cc1ccc(C(=O)OC(C(=O)O)C(OC(=O)c2ccc(C)cc2)C(=O)O)cc1 (stereo not drawn) [(+)-Nicotine (+)-di-p-toluoyl tartrate]	102	109	88.1 (inactive)	99.5 (inactive)
O=C1CCc2c(ccc3ccccc23)O1 [1,2-dihydro-3H-benzo[f]chromen-3-one]	103	101	95.1 (inactive)	92.7 (inactive)
Cl.O=S(=O)(c1cccc2c(I)cccc12)N1CCCNCC1	105	116	99.4 (inactive)	89.8 (inactive)
Cc1cnc(-c2cnc(NCCNc3ccc(C#N)cn3)nc2-c2ccc(Cl)cc2Cl)[nH]1	70.4	74.4	114 (inactive)	112 (inactive)
Cl.c1ccc2c(c1)CCCC2C1=NCCN1 (stereo not given) [Tetrahydrozoline hydrochloride]	101	98.1	89.8 (inactive)	98.3 (inactive)
CC1CNc2c(cccc2S(=O)(=O)N[C@@H](CCCN=C(N)N)C(=O)N2CC[C@@H](C)C[C@@H]2C(=O)O)C1.O (stereo not given in full)	102	104	89.5 (inactive)	105 (inactive)
CC(=O)SCC[N+](C)(C)C.[Cl-] [Acetylthiocholine chloride]	102	111	89.2 (inactive)	92.5 (inactive)
COC(=O)C=Cc1cc(O)ccc1O [2,5-Dihydroxycinnamic acid methyl ester]	104	103	91.7 (inactive)	93.6 (inactive)
CCCCCC=CCC=CCCCCCCCCCCCC(=O)O [13(Z),16(Z)-Docosadienoic acid]	100	109	104 (inactive)	89.9 (inactive)
CN(c1ncccc1CNc1nc(Nc2ccc3c(c2)CC(=O)N3)ncc1C(F)(F)F)S(C)(=O)=O	54.6	32.3	116 (inactive)	118 (inactive)
Cl.OC(CCN1CCCCC1)(c1ccccc1)C1CCCCC1 (stereo not given) [Trihexyphenidyl hydrochloride]	103	104	94 (inactive)	75.4 (inactive)
O=C(O)c1cc(=O)cc(C(=O)O)[nH]1 [Chelidamic acid]	98.8	109	90 (inactive)	96.3 (inactive)
CCCCCCC=CC=CCCCCCCCC(=O)O [9(Z), 11(Z)-octadecadienoic acid]	99.8	108	107 (inactive)	103 (inactive)
CCCCCC=CCC=CC=CC=CC(SCC(N)C(=O)NCC(=O)O)C(O)CCCC(=O)O (stereo not given) [Leukotriene D4]	106	99.8	92.1 (inactive)	97.3 (inactive)
NC(=O)c1ccc(-c2nc(-c3ccc4c(c3)OCO4)c(-c3ccccn3)[nH]2)cc1	95.7	106	95.9 (inactive)	136 (inactive)
OCC1OC(Oc2ccc(O)cc2)C(O)C(O)C1O (stereo not given) [Arbutin]	99.6	101	102 (inactive)	92.1 (inactive)
Oc1cccc(-c2nc(N3CCOCC3)c3oc4ncccc4c3n2)c1	56.8	70	88 (inactive)	205 (active)
COc1ccc2c(c1)c(CC(=O)O)c(C)n2C(=O)c1ccccc1 [1-benzoyl-5-methoxy-2-methylindole-3-acetic acid]	101	104	96.8 (inactive)	93.1 (inactive)
O=C(O)C1CCCNC1C(=O)O (mixture of isomers)	108	110	96.4 (inactive)	96.7 (inactive)
N=C1SC(=Cc2ccc(-c3ccc4c(c3)C(=O)NC4=O)o2)C(=O)N1c1ccc(Br)cc1 [Bioymifi]	94.2	67.9	96.5 (inactive)	277 (active)
Cc1cc(C(C)(C)C)cc(C)c1CC1=NCCN1.Cl [Xylometazoline hydrochloride]	97.5	93.3	98.3 (inactive)	110 (inactive)
CCCCCC=CCC=CCC=CCCCCCCC(=O)OC(COCCCCCCCCCCCCCCCC)COP(=O)([O-])OCC[N+](C)(C)C (stereo not given)	101	98.5	96.6 (inactive)	96.9 (inactive)
CC(N)=NCc1cccc(CN)c1.Cl.Cl [1400W dihydrochloride]	101	119	90.6 (inactive)	109 (inactive)
Cc1cc(C(C)Nc2ccccc2)c2nc(N3CCOCC3)cc(=O)n2c1 (stereo not given)	80.7	109	92.5 (inactive)	136 (inactive)
